# Experimental data taken from PubChem BioAssay AID1159580 (chemical genetic matrix, 2015).
# Where “and” joins values, the source holds several entries; their conditions need not be identical. Equal values may be shown once. The whole screen tested about 5,500 compounds, of which about 2,000 (36%) were called active. Inconclusive results (about 18%) are left out. No stated cut-off is given here; in the data, active means normalized growth mostly below about 0.91 (no sharp cut-off); inconclusive means no clear call, values can overlap the other calls; inactive means mostly above about 0.92. This is one part of the list. Where a structure was tested more than once in an assay, its records may differ in their call.
# Test: chemical genetic growth profiling, strain panel (AID 1159580);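 further: tested at 20 µM; growth read once vehicle control cultures reached saturation at 30 °C; 1 = growth at the plate median or of vehicle wells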
# Settings: S. cerevisiae deletion strains, growth OD
smiles,measurement,setting,value
CN(C)CCCN1c2ccccc2Sc2ccc(C(F)(F)F)cc21,normalized growth,"locus YAL013W, strain DEP1, stronger effect = lower value",0.982 (inactive) and 0.939 (inactive)
same,normalized growth,"locus YAL021C, strain ccr4, stronger effect = lower value",0.799 (active)
same,normalized growth,"locus YAL026C, strain drs2, stronger effect = lower value",0.329 (active)
same,normalized growth,"locus YAL030W, strain snc1, stronger effect = lower value",1.01 (inactive)
same,normalized growth,"locus YAL040C, strain CLN3, stronger effect = lower value",0.99 (inactive)
same,normalized growth,"locus YBL061C, strain skt5, stronger effect = lower value",1.02 (inactive)
same,normalized growth,"locus YBR009C, strain hhf1, stronger effect = lower value",0.961 (inactive)
same,normalized growth,"locus YBR021W, strain FUR4, stronger effect = lower value",1.04 (inactive)
same,normalized growth,"locus YBR023C, strain chs3, stronger effect = lower value",0.999 (inactive)
same,normalized growth,"locus YBR171W, strain sec66, stronger effect = lower value",1.03 (inactive)
same,normalized growth,"locus YBR229C, strain ROT2, stronger effect = lower value",0.955 (inactive)
same,normalized growth,"locus YBR231C, strain swc5, stronger effect = lower value",1.04 (inactive)
same,normalized growth,"locus YBR279W, strain paf1, stronger effect = lower value",1.01 (inactive)
same,normalized growth,"locus YCL011C, strain gbp2, stronger effect = lower value",1.01 (inactive)
same,normalized growth,"locus YCL016C, strain dcc1, stronger effect = lower value",1.01 (inactive)
same,normalized growth,"locus YCL029C, strain bik1, stronger effect = lower value",0.968 (inactive)
same,normalized growth,"locus YCL061C, strain MRC1 (second series), stronger effect = lower value",0.987 (inactive)
same,normalized growth,"locus YCL061C, strain MRC1, stronger effect = lower value",1.02 (inactive)
same,normalized growth,"locus YCL069W, strain vba3, stronger effect = lower value",1.01 (inactive)
same,normalized growth,"locus YCR088W, strain abp1, stronger effect = lower value",1.02 (inactive)
same,normalized growth,"locus YDL005C, strain med2, stronger effect = lower value",1.06 (inactive)
same,normalized growth,"locus YDL035C, strain GPR1, stronger effect = lower value",0.983 (inactive)
same,normalized growth,"locus YDL040C, strain nat1, stronger effect = lower value",1.01 (inactive)
same,normalized growth,"locus YDL074C, strain BRE1, stronger effect = lower value",1.01 (inactive)
same,normalized growth,"locus YDL101C, strain DUN1, stronger effect = lower value",0.981 (inactive)
same,normalized growth,"locus YDL134C, strain PPH21, stronger effect = lower value",0.99 (inactive)
same,normalized growth,"locus YDL185W, strain tfp1, stronger effect = lower value",0.963 (inactive)
same,normalized growth,"locus YDL192W, strain arf1, stronger effect = lower value",0.963 (inactive)
same,normalized growth,"locus YDR001C, strain nth1, stronger effect = lower value",1.02 (inactive)
same,normalized growth,"locus YDR069C, strain doa4, stronger effect = lower value",0.846 (active)
same,normalized growth,"locus YDR101C, strain arx1, stronger effect = lower value",0.994 (inactive)
same,normalized growth,"locus YDR137W, strain rgp1, stronger effect = lower value",1.25 [resistant] (active)
same,normalized growth,"locus YDR150W, strain NUM1, stronger effect = lower value",0.978 (inactive) and 0.989 (inactive)
same,normalized growth,"locus YDR159W, strain sac3, stronger effect = lower value",1.07 (inactive)
same,normalized growth,"locus YDR162C, strain NBP2, stronger effect = lower value",0.971 (inactive)
same,normalized growth,"locus YDR195W, strain ref2",1.27 [resistant] (active)
same,normalized growth,"locus YDR297W, strain sur2, stronger effect = lower value",1.02 (inactive)
same,normalized growth,"locus YDR318W, strain mcm21, stronger effect = lower value",1 (inactive)
same,normalized growth,"locus YDR334W, strain swr1, stronger effect = lower value",1.02 (inactive)
same,normalized growth,"locus YDR335W, strain msn5, stronger effect = lower value",1.02 (inactive)
same,normalized growth,"locus YDR363W, strain ESC2, stronger effect = lower value",0.896 (inactive)
same,normalized growth,"locus YDR388W, stronger effect = lower value",0.986 (inactive)
same,normalized growth,"locus YDR392W, strain spt3, stronger effect = lower value",1.22 [resistant] (active)
same,normalized growth,"locus YDR502C, strain sam2, stronger effect = lower value",0.992 (inactive)
same,normalized growth,"locus YEL003W, strain gim4, stronger effect = lower value",1 (inactive)
same,normalized growth,"locus YEL037C, strain rad23, stronger effect = lower value",1.01 (inactive)
same,normalized growth,"locus YEL061C, strain CIN8 (second series), stronger effect = lower value",1.01 (inactive)
same,normalized growth,"locus YEL061C, strain CIN8, stronger effect = lower value",0.989 (inactive)
same,normalized growth,"locus YER002W, strain NOP16, stronger effect = lower value",1.04 (inactive)
same,normalized growth,"locus YER015W, strain faa2, stronger effect = lower value",1.01 (inactive)
same,normalized growth,"locus YER016W, strain bim1, stronger effect = lower value",1.02 (inactive)
same,normalized growth,"locus YER110C, stronger effect = lower value",0.961 (inactive)
same,normalized growth,"locus YER111C, strain swi4, stronger effect = lower value",1.01 (inactive)
same,normalized growth,"locus YER155C, strain BEM2 (second series), stronger effect = lower value",1.06 (inactive)
same,normalized growth,"locus YER155C, strain BEM2, stronger effect = lower value",1 (inactive)
same,normalized growth,"locus YER167W, strain BCK2, stronger effect = lower value",0.997 (inactive)
same,normalized growth,"locus YFR010W, strain ubp6, stronger effect = lower value",0.831 (active)
same,normalized growth,"locus YGL078C, strain dbp3, stronger effect = lower value",0.985 (inactive)
same,normalized growth,"locus YGL086W, strain mad1, stronger effect = lower value",0.998 (inactive)
same,normalized growth,"locus YGL167C, strain pmr1, stronger effect = lower value",1.02 (inactive)
same,normalized growth,"locus YGL173C, strain kem1, stronger effect = lower value",0.996 (inactive)
same,normalized growth,"locus YGL227W, strain vid30, stronger effect = lower value",1.03 (inactive)
same,normalized growth,"locus YGL240W, strain doc1, stronger effect = lower value",1.05 (inactive)
same,normalized growth,"locus YGL248W, strain PDE1, stronger effect = lower value",0.983 (inactive)
same,normalized growth,"locus YGL253W, strain hxk2, stronger effect = lower value",1 (inactive)
same,normalized growth,"locus YGR078C, strain PAC10, stronger effect = lower value",1.01 (inactive)
same,normalized growth,"locus YGR135W, strain pre9, stronger effect = lower value",0.982 (inactive)
same,normalized growth,"locus YGR229C, strain SMI1, stronger effect = lower value",0.976 (inactive) and 0.395 (active)
same,normalized growth,"locus YGR252W, strain gcn5, stronger effect = lower value",0.989 (inactive)
same,normalized growth,"locus YHR013C, strain ard1, stronger effect = lower value",0.939 (inactive)
same,normalized growth,"locus YHR027C, strain rpn1, stronger effect = lower value",1.01 (inactive)
same,normalized growth,"locus YHR030C, strain SLT2, stronger effect = lower value",0.991 (inactive) and 1 (inactive)
same,normalized growth,"locus YHR079C, strain IRE1 (second series), stronger effect = lower value",0.975 (inactive)
same,normalized growth,"locus YHR079C, strain IRE1, stronger effect = lower value",0.991 (inactive)
same,normalized growth,"locus YHR094C, strain hxt1, stronger effect = lower value",0.981 (inactive)
same,normalized growth,"locus YHR129C, strain ARP1, stronger effect = lower value",1 (inactive)
same,normalized growth,"locus YHR142W, strain chs7, stronger effect = lower value",0.958 (inactive)
same,normalized growth,"locus YHR200W, strain rpn10, stronger effect = lower value",0.988 (inactive)
same,normalized growth,"locus YIL066C, strain RNR3, stronger effect = lower value",0.973 (inactive)
same,normalized growth,"locus YIL073C, strain SPO22, stronger effect = lower value",0.942 (inactive)
same,normalized growth,"locus YIL125W, strain kgd1, stronger effect = lower value",0.974 (inactive)
same,normalized growth,"locus YIR030C, strain dcg1, stronger effect = lower value",0.974 (inactive)
same,normalized growth,"locus YJL092W, strain hpr5, stronger effect = lower value",1.01 (inactive)
same,normalized growth,"locus YJL095W, strain BCK1 (second series), stronger effect = lower value",0.968 (inactive)
same,normalized growth,"locus YJL095W, strain BCK1, stronger effect = lower value",1.02 (inactive) and 0.998 (inactive)
same,normalized growth,"locus YJL115W, strain asf1, stronger effect = lower value",1.03 (inactive)
same,normalized growth,"locus YJL129C, strain trk1, stronger effect = lower value",1.03 (inactive)
same,normalized growth,"locus YJL134W, strain LCB3, stronger effect = lower value",0.987 (inactive)
same,normalized growth,"locus YJL154C, strain vps35, stronger effect = lower value",1.01 (inactive)
same,normalized growth,"locus YJL164C, strain tpk1, stronger effect = lower value",0.921 (inactive)
same,normalized growth,"locus YJL166W, strain qcr8, stronger effect = lower value",0.951 (inactive)
same,normalized growth,"locus YJL168C, strain set2, stronger effect = lower value",0.978 (inactive)
same,normalized growth,"locus YJL187C, strain SWE1 (second series), stronger effect = lower value",0.992 (inactive)
same,normalized growth,"locus YJL187C, strain SWE1, stronger effect = lower value",1.01 (inactive)
same,normalized growth,"locus YJR043C, strain POL32, stronger effect = lower value",1 (inactive)
